Measured values taken from PubChem BioAssay AID504710 (Sanford-Burnham Center for Chemical Genomics, 2011).
Unmarked numbers belong to inactive results. Calls of active or inactive are those of the source.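 Rule for the calls: active = inhibition reaching about 16% in any single replicate (limit read from the data); inactive = the rest.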

Target: Hexokinase HKDC1 (Homo sapiens) (UniProt Q2TB90)
Experiment: HKDC1 hexokinase inhibitors, confirmation, biochemical, single concentration (AID 504710)
Settings: recombinant HKDC1, G6PDH/diaphorase/resazurin fluorescence; at 20 µM; hits give high values

Sequence of Hexokinase HKDC1 (Homo sapiens) (Q2TB90 whole entry, looked up): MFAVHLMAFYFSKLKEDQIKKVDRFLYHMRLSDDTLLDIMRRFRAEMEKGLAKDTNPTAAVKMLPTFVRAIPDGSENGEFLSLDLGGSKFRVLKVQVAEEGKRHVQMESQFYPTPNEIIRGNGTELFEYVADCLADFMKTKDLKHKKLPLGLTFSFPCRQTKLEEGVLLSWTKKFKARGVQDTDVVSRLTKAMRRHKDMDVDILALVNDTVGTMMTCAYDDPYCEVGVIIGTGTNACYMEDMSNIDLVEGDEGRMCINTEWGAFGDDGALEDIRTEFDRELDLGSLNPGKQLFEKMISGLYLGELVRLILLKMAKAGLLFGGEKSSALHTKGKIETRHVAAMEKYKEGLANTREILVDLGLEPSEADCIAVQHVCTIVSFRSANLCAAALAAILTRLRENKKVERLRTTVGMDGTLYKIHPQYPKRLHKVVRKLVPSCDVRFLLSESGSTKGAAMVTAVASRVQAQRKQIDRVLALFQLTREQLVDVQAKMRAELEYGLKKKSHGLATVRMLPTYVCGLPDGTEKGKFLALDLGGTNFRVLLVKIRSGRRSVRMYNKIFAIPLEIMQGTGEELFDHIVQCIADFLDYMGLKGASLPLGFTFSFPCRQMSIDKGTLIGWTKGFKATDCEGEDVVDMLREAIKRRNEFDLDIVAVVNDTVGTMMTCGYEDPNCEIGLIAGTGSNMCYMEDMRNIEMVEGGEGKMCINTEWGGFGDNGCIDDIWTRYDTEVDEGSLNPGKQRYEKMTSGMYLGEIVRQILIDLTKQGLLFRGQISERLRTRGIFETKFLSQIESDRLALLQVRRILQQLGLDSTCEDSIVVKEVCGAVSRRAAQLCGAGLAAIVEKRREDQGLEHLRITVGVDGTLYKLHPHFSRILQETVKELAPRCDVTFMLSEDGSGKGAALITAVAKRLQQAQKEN

COc1ccc2cc(CCNC(=O)c3ccc(S(=O)(=O)N4CCCC4)cc3)c(=O)[nH]c2c1
inhibition: 59.8% (active)

Cc1cc(C)n2nc(SCc3nnc(SCc4ccccc4C)s3)nc2n1
inhibition: 69.2% (active)

CC(=O)Oc1cccc2c1C(=O)C1CC=CC(OC(C)=O)C1C2=O (stereo not drawn)
inhibition: -65.8%

CC(C)c1nc2oc3c(NCCO)ncnc3c2c2c1COC(C)(C)C2
inhibition: 66.2% (active)

O=C(NCCc1ccccc1)c1cnn2c(C(F)F)cc(C3CC3)nc12
inhibition: 59.8% (active)

O=C(O)[C@@H](c1ccccc1)N1Cc2ccccc2C1=O
inhibition: 43.8% (active)

NC(=O)C1CCN(C2=C(Cl)C(=O)c3ccccc3C2=O)CC1
inhibition: 73% (active)

Oc1ccc(/C=N/NC(=S)Nc2cccnc2)c(O)c1
inhibition: 14.6% (active)

CC(C)(C)c1c(Cl)c(O)c(-c2ccccc2)c(=O)n1-c1ccccc1
inhibition: 40.9% (active)

O=C(C1=C(c2ccccc2)C(=O)c2ccccc2C1=O)c1ccccc1
inhibition: 52% (active)

CCOC(=O)c1ccc(NC2=CC(=O)C(=O)c3ccccc32)cc1
inhibition: 27.6% (active)

CC(=NNC(=S)N1CCN(C2CCCCCC2)CC1)c1ccccn1
inhibition: -39.9%

O=C(/C=C/c1ccc(Br)cc1)NC(=S)Nc1ccc(S(=O)(=O)Nc2nccs2)cc1
inhibition: 39.5% (active)

Cc1nc([N+](=O)[O-])c(Br)n1CC(=O)c1ccc2ccccc2c1
inhibition: 40.1% (active)

Cc1oc2c(c1C(=O)c1ccccc1)C(=O)C(=O)c1ccccc1-2
inhibition: 51.8% (active)

O=C1C(Nc2ccccc2)=C/C(=N/S(=O)(=O)c2cccs2)c2ccccc21
inhibition: 65% (active)

O=C1C=C(c2c(O)ccc3ccccc23)c2ccccc2C1=O
inhibition: 78.1% (active)

O=C(CNC(=O)/C=C/c1ccco1)N=Nc1c(O)[nH]c2ccccc12
inhibition: 39% (active)

O=C(O)c1ccc(N=Cc2c(O)ccc3ccccc23)cc1
inhibition: 43% (active)

O=C(CSc1n[nH]c(-c2cccnc2)n1)Nc1ccnc2ccccc12
inhibition: 46% (active)

NC1=C(Br)C(=O)c2ncccc2C1=O
inhibition: 50.8% (active)

COc1ccccc1C1=NNC(=Nc2cccc(S(=O)(=O)N(C)C)c2)SC1
inhibition: -177%

CC(=O)N1CCN(C2c3cccc4cccc(c34)C2NS(=O)(=O)c2ccccc2)CC1 (stereo not drawn)
inhibition: -45.3%

Fc1ccccc1N=C1NN=C(c2ccccc2)CS1
inhibition: -53.4%

Cc1ccc(C2=NNC(=Nc3ccc(F)cc3)SC2)cc1
inhibition: -80%

CCCc1nc2oc3c(NCC4CCCO4)ncnc3c2c2c1COC(C)(C)C2 (stereo not drawn)
inhibition: 28.9% (active)

COC(=O)c1ccccc1NC1=C/C(=N\S(=O)(=O)c2ccc(C(=O)O)cc2)c2ccccc2C1=O
inhibition: 86% (active)

COc1cc(OC)cc(C(=O)NC(=S)NNC(=O)c2cnccn2)c1
inhibition: -40%

CCOc1ccccc1Nc1nnc(SCc2nnc(-c3cc(OC)c(OC)c(OC)c3)o2)s1
inhibition: 44.7% (active)

O=C1C(C2=C(O)c3ccccc3C2=O)=Nc2ccccc21
inhibition: -162%

CC(=O)Nc1ccc(NC2=C/C(=N/S(=O)(=O)c3cccs3)c3ccccc3C2=O)cc1
inhibition: 51.9% (active)

Cc1ccc(NC2c3ncccc3C(=O)N2c2ccccc2C)cc1C (stereo not drawn)
inhibition: 36.2% (active)

CC(C)c1nc2oc3c(NCC4CCCO4)ncnc3c2c2c1COC(C)(C)C2 (stereo not drawn)
inhibition: 62.8% (active)

Cc1ccc(S(=O)(=O)/N=C2\C=C(Nc3cccc(C(=O)O)c3)C(=O)c3ccccc32)c(C)c1
inhibition: 57.8% (active)

CC(OC(=O)c1cc(O)c2ccccc2c1O)C(=O)Nc1ccc(C(N)=O)cc1 (stereo not drawn)
inhibition: 28.4% (active)

N#C/C(=C(/O)CCl)c1nc2c(s1)CCc1ccccc1-2
inhibition: 46.1% (active)

COC1=CC(=O)C(C2CC(=O)c3c(O)cc(O)cc3O2)=CC1=O (stereo not drawn)
inhibition: 39.8% (active)

Cc1cc2cc(CCNC(=O)c3ccc(S(=O)(=O)N4CCOCC4)cc3)c(=O)[nH]c2cc1C
inhibition: 45% (active)

O=C(O)COc1ccc(/C=N/NC(=O)c2ccc(-c3csc(Nc4ccc(Cl)cc4)n3)cc2)cc1
inhibition: 24.2% (active)

O=C(NNC(=S)Nc1ccc(Cl)c(Cl)c1)c1ccccn1
inhibition: -74.1%

COc1ccc(-c2[nH]c(-c3ccc(SC)cc3)nc2SCC(=O)Nc2nccs2)cc1
inhibition: -36.1%

O=S(=O)(Nc1ccc(O)c2ccccc12)c1cccs1
inhibition: 30.6% (active)

CC(=O)N(C1=C(Cl)C(=O)c2ccccc2C1=O)C1CCCCC1
inhibition: 78.2% (active)
